# Reference: publication PMC4336329 (PLoS ONE, 2015)
# Among all 310,000 compounds or so, about 14,000 (4.5%) showed an effect of 50% or more. Effects have a minus sign here. What follows is part of a selection rich in strong results, with near analogues and random picks from the rest.
# Target: human ether-à-go-go-related gene (hERG) potassium channel (human, UniProt Q12809)
# Assay: primary screen, population patch clamp on CHO cells stably expressing hERG; higher = less effect of the substance
# 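Note: peak tail current of the secondary pulse compared with the same well before compound.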
# human ether-à-go-go-related gene (hERG) potassium channel, sequence (Q12809 whole entry, looked up): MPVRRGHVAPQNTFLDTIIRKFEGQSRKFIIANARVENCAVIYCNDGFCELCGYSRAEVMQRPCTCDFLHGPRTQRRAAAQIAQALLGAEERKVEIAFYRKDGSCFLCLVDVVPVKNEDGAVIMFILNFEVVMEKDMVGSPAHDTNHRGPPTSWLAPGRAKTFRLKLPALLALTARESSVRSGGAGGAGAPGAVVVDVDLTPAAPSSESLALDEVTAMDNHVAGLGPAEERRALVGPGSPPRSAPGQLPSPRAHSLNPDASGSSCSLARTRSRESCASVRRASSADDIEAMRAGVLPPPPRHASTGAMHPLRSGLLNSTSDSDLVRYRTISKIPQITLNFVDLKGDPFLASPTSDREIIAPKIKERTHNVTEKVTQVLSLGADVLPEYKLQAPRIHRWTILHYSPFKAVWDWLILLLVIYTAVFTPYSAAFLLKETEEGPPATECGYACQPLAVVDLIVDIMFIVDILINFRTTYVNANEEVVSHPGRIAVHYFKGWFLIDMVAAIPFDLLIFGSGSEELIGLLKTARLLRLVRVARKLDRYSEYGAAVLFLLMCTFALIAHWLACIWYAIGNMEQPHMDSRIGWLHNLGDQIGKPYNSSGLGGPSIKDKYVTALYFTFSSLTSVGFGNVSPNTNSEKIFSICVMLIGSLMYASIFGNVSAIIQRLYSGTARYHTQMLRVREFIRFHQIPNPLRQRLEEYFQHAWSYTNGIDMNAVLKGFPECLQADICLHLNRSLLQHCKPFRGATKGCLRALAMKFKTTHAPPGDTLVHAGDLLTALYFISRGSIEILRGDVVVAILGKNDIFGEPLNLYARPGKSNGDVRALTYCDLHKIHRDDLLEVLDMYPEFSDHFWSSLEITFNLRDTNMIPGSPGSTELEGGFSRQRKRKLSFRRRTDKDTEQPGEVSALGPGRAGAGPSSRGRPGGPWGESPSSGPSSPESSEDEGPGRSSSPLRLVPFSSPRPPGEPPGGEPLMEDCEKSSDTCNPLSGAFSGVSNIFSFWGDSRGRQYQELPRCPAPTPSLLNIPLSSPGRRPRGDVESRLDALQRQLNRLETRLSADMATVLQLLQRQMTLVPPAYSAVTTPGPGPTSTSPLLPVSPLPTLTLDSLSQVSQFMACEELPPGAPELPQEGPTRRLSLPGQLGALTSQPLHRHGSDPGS
row,SMILES,"hERG current change (%, negative = inhibition) at 10uM [%]"
1,Cl.c1ccc2c(c1)oc1c(Nc3ccc(CN4CCOCC4)cc3)ncnc12,-62
2,O=C(CSc1nnc(CNC(=O)c2ccccc2)o1)c1ccc(Cl)cc1,-30.3
3,COc1ccc(-c2nc(SC)n(C(=O)c3ccco3)n2)cc1,13.7
4,COC(=O)C(C)Oc1ccc(Cl)c(CN2OCC(C)(C)C2=O)c1 (stereo not shown),5.26
5,c1ccc(CCC2Cc3ccccc3N2)cc1 (stereo not shown),-0.839
6,Cc1ccc(N/N=C(\C#N)C(=N)N2CCCCCC2)cc1,12.7
7,CNC(=O)C(C)N1c2cccc3cccc(c23)S1(=O)=O (stereo not shown),22.3
8,CC1CCCC/C1=N/Nc1ccc([N+](=O)[O-])cc1[N+](=O)[O-] (stereo not shown),-1.11
9,CCC1(CC)NC(=O)N(CC(=O)OCC(=O)c2ccccc2OC)C1=O,0.647
10,O=C(CSc1nnc(-c2cccnc2)n1Cc1ccco1)c1ccccc1,-10.3
11,Cc1cccc(OCC(O)CN2CC3(C)CC2CC(C)(C)C3)c1 (stereo not shown),-67.6
12,Cc1ccc(S(=O)(=O)CCC(=O)OC(C)C(=O)NC2CCCCC2C)cc1 (stereo not shown),-1.21
13,COc1ccc(C(=O)OCC(=O)Nc2sccc2C(N)=O)cc1OC,-0.284
14,C=C1CC(C)OC(c2ccccc2OCC(O)CN2CCCCC2)C1 (stereo not shown),-72.4
15,COc1ccc(C2CC(c3ccc(C)o3)=NN2C(C)=O)cc1 (stereo not shown),7.14
16,CC1(C)Cc2cccc(OCC(O)CNCc3ccccn3)c2O1.Cl (stereo not shown),-25.1
17,Cc1cncn1CCc1nc2c3ccccc3nc(SCC(=O)Nc3cccc(Cl)c3)n2n1,-78.4
18,COc1ccc(S(=O)(=O)N(CC(=O)O)c2ccc(C)cc2)cc1,4
19,CCOCCCNC(=O)c1cc2c(=O)n3cccc(C)c3nc2s1,12.6
20,COc1ccccc1N(C)S(=O)(=O)c1ccc(C(=O)Nc2nccs2)cc1,-30.5
21,CCCNCC(O)Cn1c2ccccc2n2c(=O)cc(C)c(C#N)c12 (stereo not shown),-29.7
22,Cc1ccc(CNC(=O)[C@@H](NC(=O)Cc2ccccc2)C(C)C)cc1,6.89
23,COc1ccc(-n2nnnc2CNC(=O)C(=O)c2c[nH]c3ccccc23)cc1,6.27

row,SMILES,"hERG current change (%, negative = inhibition) at 10uM [%]"
1,COc1ccc(-c2[nH]ncc2/C=N/NC(=O)c2ccncc2)c(OC)c1,13.8
2,COc1ccccc1OCc1ccc(C(=O)NC(C)(C)C)o1,2.29
3,Cc1ccc(CNC(=S)NC2CCC(C(C)(C)C)CC2)cc1 (stereo not shown),10.8
4,O=C(O)CCn1c(=O)[nH]c2ccccc2c1=O,12.4
5,Cc1cccc(C(=O)Nc2c(C(=O)N3CCN(C)CC3)cnn2-c2ccccc2)c1,-15.9
6,CCN(CC(=O)NCc1ccc(Cl)cc1)C(=O)c1cc2ccccc2o1,-32.2
7,COc1ccc(Cl)cc1NC(=O)CN(C)C(=O)c1ccc2c(c1)CC(c1ccccc1)OC2=O (stereo not shown),-41.8
8,Cn1c(CN2CCCC2)nc2cc(NS(=O)(=O)c3ccccc3)ccc21,1.49
9,O=C(N/N=C/c1ccc[nH]1)c1ccc(COc2cccc3cccnc23)cc1,-58.3
10,O=C(COc1ccc(Cl)cc1)Nc1ccccc1Cl,3.26
11,O=C1CCC(=O)N1OCCCOc1ccc2c(c1)CCC2,1.61
12,[Cl-].c1ccc(Cc2cc[n+](Cc3ccccc3)cc2)cc1,4.13
13,CCN(c1ccccc1)S(=O)(=O)c1ccc(NN)nc1,-12.2
14,COc1ccc(C)cc1NC(=O)c1nnn(Cc2cccc(F)c2)c1N,7.11
15,Cc1ccc(S(=O)(=O)N(C)C)cc1NC(=O)C(C)OC(=O)C1CCCC1 (stereo not shown),-61.2
16,COc1cccc(C2=NC(C)(C)NC(c3ccccc3O)C2)c1 (stereo not shown),2.64
17,Cc1ccc(S(=O)(=O)N2CCCCC2)cc1C(=O)N1CCN(CCO)CC1,3.41
18,O=C(c1cccs1)N(C(=O)c1cccs1)c1ccccn1,9.68
19,CCCCc1cc(=O)oc2cc(C)cc(OCC(=O)NCc3ccccn3)c12,-56.4
20,O=C(NNC(=O)C1CC=CCC1)c1ccccc1O (stereo not shown),-4.58
21,O=C(c1cnc(-c2ccc(Cl)cc2)s1)c1ccc(Cl)cc1Cl,5.71
22,CN1CCN(c2ncc3c(n2)CC(c2ccccc2F)CC3=O)CC1 (stereo not shown),-4.43
23,COc1ccc([C@H]2CC(=O)C=C(c3ccnc4ccc(Cl)cc34)C2)cc1,-57.6
